Experimental data: PubChem BioAssay (Tox21)
A number with no mark means an inactive call. Where a call stands in place of a potency, no number is given. Active and inactive are the calls of the source. Unless noted, the call rests on the fitted dose curve; in most records, active means well fitted curve in the direction sought with a large enough effect in the repeat runs; inconclusive means weak or mixed curves; inactive means no such curve, though single readings can be large; an effect the other way counts as inactive or inconclusive.

Experiments:
[1] = qHTS assay to identify small molecule antagonists of the thyroid receptor (TR) signaling pathway (AID 743065); further: nearly all actives have a fitted effect of over 55% in size; further: potency means the concentration at half of the fitted maximal effect
Summary of the method: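 GH3.TRE-Luc rat pituitary cells (two TREs driving luciferase) were dosed with compound, then stimulated with 1 nM T3 (final) for 23.5 h at 37 C. ONE-Glo luminescence was the read-out, with CellTiter-Fluor fluorescence as the cytotoxicity counter-screen.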

[2] = test system: thyroid hormone receptor (rat, GH3 cells); test: qHTS assay to identify small molecule agonists of the thyroid receptor (TR) signaling pathway (AID 743066; calls by dose curve; further: potency means the concentration at half of the fitted maximal effect)
[3] = qHTS assay to identify small molecule antagonists of the estrogen receptor alpha (ER-alpha) signaling pathway - cell viability counter screen (AID 743074; calls by dose curve; further: nearly all actives have a fitted effect of over 45% in size)
[4] = qHTS assay to identify small molecule antagonists of the estrogen receptor alpha (ER-alpha) signaling pathway using the BG1 cell line - cell viability counter screen (AID 743081);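 further: compound given together with 17beta-estradiol as the ER stimulus; series mostly up to about 70 µM; nearly all actives have a fitted effect of over 45% in size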
Aromatase (Homo sapiens) = Aromatase (Homo sapiens) (UniProt P11511); test: qHTS assay to identify aromatase inhibitors (AID 743083); further: nearly all actives have a fitted effect of over 55% in size; further: potency means the concentration at half of the fitted maximal effect
Chain of Aromatase (Homo sapiens) (P11511 whole entry, looked up): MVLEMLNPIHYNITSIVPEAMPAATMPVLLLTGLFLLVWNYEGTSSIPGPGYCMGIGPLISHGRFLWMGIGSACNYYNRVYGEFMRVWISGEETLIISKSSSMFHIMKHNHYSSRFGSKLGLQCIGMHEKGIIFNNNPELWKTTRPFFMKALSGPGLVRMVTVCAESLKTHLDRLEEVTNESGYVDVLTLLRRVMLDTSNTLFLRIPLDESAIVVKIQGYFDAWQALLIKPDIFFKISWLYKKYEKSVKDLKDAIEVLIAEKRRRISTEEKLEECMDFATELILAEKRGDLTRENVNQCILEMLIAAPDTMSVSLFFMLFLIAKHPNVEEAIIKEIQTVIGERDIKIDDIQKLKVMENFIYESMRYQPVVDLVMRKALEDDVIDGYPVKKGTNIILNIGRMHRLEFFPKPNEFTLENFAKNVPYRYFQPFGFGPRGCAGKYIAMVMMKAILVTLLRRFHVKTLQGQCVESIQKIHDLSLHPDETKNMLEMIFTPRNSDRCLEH

[5] = qHTS assay to identify aromatase inhibitors - cell viability counter screen (AID 743084);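 further: cells stimulated with testosterone during compound exposure; nearly all actives have a fitted effect of over 55% in size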; further: potency means the concentration at half of the fitted maximal effect
[6] = molecular target: Estrogen receptor (Homo sapiens) (UniProt P03372); test: qHTS assay to identify small molecule antagonists of the estrogen receptor alpha (ER-alpha) signaling pathway (AID 743069; active means well fitted curve in the direction sought with a large enough effect in the signal ratio in the repeat runs, not every such curve was filed as active; inconclusive means weak or mixed curves, or effect the other way; inactive means no such curve, though single readings can be large or run the other way; the % refers to the signal ratio; further: potency means the concentration at half of the fitted maximal effect)
Chain of Estrogen receptor (Homo sapiens) (P03372 whole entry, looked up): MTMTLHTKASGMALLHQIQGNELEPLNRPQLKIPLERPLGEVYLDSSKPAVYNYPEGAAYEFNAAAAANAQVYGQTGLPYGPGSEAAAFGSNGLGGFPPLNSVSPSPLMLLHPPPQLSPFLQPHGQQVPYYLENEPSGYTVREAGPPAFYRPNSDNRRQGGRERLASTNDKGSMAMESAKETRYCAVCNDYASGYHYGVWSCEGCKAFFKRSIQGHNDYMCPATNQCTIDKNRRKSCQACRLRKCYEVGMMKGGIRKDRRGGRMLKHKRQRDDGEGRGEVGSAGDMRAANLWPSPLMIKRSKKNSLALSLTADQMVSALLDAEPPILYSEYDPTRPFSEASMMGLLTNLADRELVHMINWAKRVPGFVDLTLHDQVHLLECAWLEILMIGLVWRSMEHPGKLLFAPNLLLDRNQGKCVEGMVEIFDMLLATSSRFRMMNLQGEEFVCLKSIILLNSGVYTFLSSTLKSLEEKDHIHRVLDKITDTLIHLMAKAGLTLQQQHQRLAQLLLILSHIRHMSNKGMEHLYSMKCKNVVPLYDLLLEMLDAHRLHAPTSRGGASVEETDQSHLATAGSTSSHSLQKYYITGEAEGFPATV
Summary of the method: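 In this cell-based reporter format, GripTite HEK293 cells harbouring ER-alpha-UAS-bla were grown overnight with 2% charcoal-stripped FBS, dosed with DMSO-dissolved compounds, then challenged with 17beta-estradiol. After 18 hr at 37C, beta-lactamase activity was detected by FRET fluorescence.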

[7] = molecular target: Estrogen receptor (Homo sapiens) (UniProt P03372); test: qHTS assay to identify small molecule agonists of the estrogen receptor alpha (ER-alpha) signaling pathway (AID 743075; calls by dose curve)
[8] = molecular target: Estrogen receptor (Homo sapiens) (UniProt P03372); test: qHTS assay to identify small molecule agonists of the estrogen receptor alpha (ER-alpha) signaling pathway using the BG1 cell line (AID 743079); further: nearly all actives have a fitted effect of over 20% in size; further: potency means the concentration at half of the fitted maximal effect
[9] = qHTS assay to identify small molecule antagonists of the estrogen receptor alpha (ER-alpha) signaling pathway using the BG1 cell line (AID 743080; calls by dose curve;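 further: BG1 cells stimulated with 17beta-estradiol alongside compound; series mostly up to about 70 µM; nearly all actives have a fitted effect of over 25% in size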)
Summary of the method: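 Luminescence from a 4×ERE-luciferase reporter in BG1-Luc-4E2 cells served as read-out. Cells, pre-cultured 5 days in stripped-serum phenol-red-free medium, were exposed to compound with 17beta-estradiol co-stimulation for 21.5 h at 37 C.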

| Structure (SMILES) | Potency [1] | Potency [2] | outcome [3] | outcome [4] | Potency (Aromatase (Homo sapiens)) | Potency [5] | Potency [6] | Potency [7] | Potency [8] | Potency [9] |
| --- | --- | --- | --- | --- | --- | --- | --- | --- | --- | --- |
| C[C@H]1O[C@@H](n2cc(F)c(=O)[nH]c2=O)[C@H](O)[C@@H]1O | inactive | inactive | inactive | inactive | inactive | inactive | – | – | – | – |
| C1C2OC2C2C1C1CC2C2OC12 (stereo not given) | inactive | inactive | inactive | inactive | inactive | inactive | – | – | – | – |
| C1=C\CC/C=C\CC/C=C\CC/1 | inactive | inactive | inactive | inactive | inactive | inactive | – | – | – | – |
| Cc1ccc(N)cc1[N+](=O)[O-] | inactive | inactive | inactive | inactive | – | inactive | – | – | – | – |
| CCOC(=O)[C@H](CCc1ccccc1)N[C@@H](C)C(=O)N1CCC[C@H]1C(=O)O | inactive | inactive | inactive | inactive | inactive | inactive | – | – | – | – |
| COc1cc(CCC(C)=O)ccc1O | inactive | inactive | inactive | inactive | inactive | inactive | – | – | – | – |
| COc1cc(C)cc(O)c1 | inactive | inactive | inactive | inactive | inactive | inactive | – | – | – | – |
| C#CC(O)C(CC)CCCC (stereo not given) | inactive | inactive | inactive | inactive | inactive | inactive | – | – | – | – |
| OC/C=C/c1ccccc1 | inactive | inactive | inactive | inactive | inactive | inactive | – | – | – | – |
| CC(C=O)Cc1ccc(C(C)C)cc1 (stereo not given) | inactive | inactive | inactive | inactive | inactive | inactive | – | – | – | – |
| CSc1ccc(C=O)cc1 | inactive | inactive | inactive | inactive | inactive | inactive | – | – | – | – |
| N#CC1(O)CCCCC1 | inactive | inactive | inactive | inactive | – | inactive | – | – | – | – |
| C#CC(C)(O)CC(C)C (stereo not given) | inactive | inactive | inactive | inactive | inactive | inactive | – | – | – | – |
| CCCOCC(C)OCC(C)O (stereo not given) | inactive | inactive | inactive | inactive | inactive | inactive | – | – | – | – |
| CCN1CCCC(OC(=O)C(c2ccccc2)c2ccccc2)C1 (stereo not given) | – | inactive | inactive | – | inactive | – | inactive | inactive | inactive | inactive |
| CCC(=O)/C=C/c1ccc(OC)cc1 | – | inactive | – | inactive | inactive | inactive | inactive | inactive | inactive | – |
| CN(C)CCn1nnnc1SCC1=C(C(=O)O)N2C(=O)[C@@H](NC(=O)Cc3csc(N)n3)[C@H]2SC1 | inactive | inactive | – | inactive | inactive | inactive | – | – | – | – |
| Cc1nccn1CC1CCc2c(c3ccccc3n2C)C1=O (stereo not given) | – | inactive | inactive | inactive | inactive | inactive | inactive | inactive | inactive | inactive |
| Cn1cnc2c(=O)[nH]c(N)nc21 | inactive | inactive | – | inactive | inactive | inactive | – | – | – | – |
| CC(C)c1ccc2oc3nc(N)c(C(=O)O)cc3c(=O)c2c1 | – | inactive | inactive | inactive | inactive | inactive | – | – | – | – |
| Oc1ccc2c(c1)OC[C@@H](N1CCC(O)(c3ccc(F)cc3)CC1)[C@H]2O | inactive | – | inactive | inactive | inactive | inactive | – | inactive | 9.44 µM (active) | – |
| CCCCCCCCCCCCCCCCCCOCC(O)CO (stereo not given) | – | – | inactive | inactive | inactive | inactive | – | – | inactive | – |
| CN1[C@@H]2CC[C@H]1CC(NC(=O)n1c(=O)[nH]c3ccccc31)C2 (stereo not given in full) | – | – | inactive | inactive | inactive | inactive | inactive | inactive | inactive | inactive |
| COc1ccc(NC(C)=O)cc1 | inactive | inactive | – | inactive | inactive | inactive | – | – | – | – |
| C=C(C)[C@@H]1CCC2=CC(=O)C[C@@H](C)[C@]2(C)C1 | – | inactive | inactive | inactive | – | inactive | inactive | inactive | inactive | inactive |

| Structure (SMILES) | Potency [1] | Potency [2] | outcome [3] | outcome [4] | Potency (Aromatase (Homo sapiens)) | Potency [5] | Potency [6] | Potency [7] | Potency [8] | Potency [9] |
| --- | --- | --- | --- | --- | --- | --- | --- | --- | --- | --- |
| CN(C)CCOC(c1ccc(Cl)cc1)c1ccccn1 (stereo not given) | – | inactive | inactive | inactive | – | inactive | inactive | inactive | inactive | inactive |
| Cc1nc(-c2ccc(OCC(C)C)c(C#N)c2)sc1C(=O)O | 13.3 µM (active) | inactive | – | inactive | inactive | inactive | – | inactive | – | – |
| CCCCCCCCCCCCCCC | inactive | inactive | – | inactive | – | – | – | – | – | – |
| COC(=O)[C@H]1[C@H]2C[C@@H]3c4[nH]c5cc(OC)ccc5c4CCN3C[C@H]2C[C@@H](OC(=O)COc2ccc(OC)cc2)[C@@H]1OC | 23.7 µM (active) | – | inactive | inactive | inactive | inactive | – | inactive | inactive | – |
| CCC(=O)Nc1cccc(N)c1 | – | – | inactive | inactive | inactive | inactive | inactive | inactive | inactive | inactive |
| COC(=O)C1=C(C)NC(C)=C(C(=O)OCC(C)=O)C1c1ccccc1[N+](=O)[O-] (stereo not given) | 7.5 µM (active) | – | inactive | – | 26.6 µM (active) | 26.6 µM (active) | – | inactive | inactive | – |
| NC1CCN(c2cccc(Cl)n2)CC1 | – | inactive | inactive | – | inactive | inactive | – | – | – | – |
| CO[Si](OC)(OC)OC | – | inactive | inactive | inactive | inactive | inactive | – | – | – | – |
| CC(=O)c1ccc(C)cc1 | – | – | inactive | inactive | inactive | inactive | inactive | inactive | inactive | inactive |
| CC(O)CN(CCCN(C)C)CCCN(C)C (stereo not given) | inactive | inactive | – | inactive | – | – | – | – | – | – |
| Nc1[nH]c(=O)ncc1F | – | – | inactive | inactive | inactive | inactive | inactive | inactive | inactive | – |
| C=C(C)C(=O)NCCCN(C)C | inactive | – | inactive | inactive | inactive | inactive | – | – | – | – |
| C=C(C)[C@H]1CC=C(C)CC1 | – | – | inactive | inactive | inactive | inactive | inactive | inactive | inactive | inactive |
| CCCCC1CCCCC(=O)O1 (stereo not given) | inactive | – | inactive | inactive | inactive | inactive | inactive | inactive | inactive | – |
| c1ccc(SCCSc2ccccc2)cc1 | inactive | inactive | – | inactive | inactive | inactive | – | – | – | – |
| O=C(O)/C=C/c1ccc(Cn2ccnc2)cc1 | – | – | inactive | inactive | inactive | inactive | – | – | – | – |
| CN(C)C(=O)C(CCN1CCC(O)(c2ccc(Cl)cc2)CC1)(c1ccccc1)c1ccccc1 | 8.41 µM (active) | – | – | – | 26.6 µM (active) | – | – | inactive | – | – |
| Cc1ccccc1Br | – | – | inactive | inactive | inactive | inactive | – | – | – | – |
| OC1OC[C@@H](O)[C@H](O)[C@H]1O (stereo not given in full) | inactive | inactive | – | inactive | inactive | inactive | – | – | – | – |
| COC(C(=O)O)c1ccccc1 (stereo not given) | inactive | inactive | – | inactive | inactive | inactive | – | – | – | – |
| NC(CS)C(=O)O (stereo not given) | inactive | inactive | inactive | – | inactive | inactive | – | – | – | – |
| CSc1nc(NC2CC2)nc(NC(C)(C)C)n1 | – | inactive | inactive | inactive | inactive | inactive | – | – | – | – |
| O=C(O)Cc1cc(I)c(Oc2cc(I)c(O)c(I)c2)c(I)c1 | – | 0.003 µM (active) | inactive | inactive | inactive | inactive | 15.2 µM [inconclusive] (active) | inactive | – | inactive |
| COc1ccc(N=[N+]([O-])c2ccc(OC)cc2)cc1 | – | inactive | inactive | inactive | inactive | inactive | – | inactive | 0.0679 µM (active) | – |
| c1cc(CN2CCCCC2)cc(OCCCNc2nc3ccccc3s2)c1 | 23.7 µM (active) | – | – | inactive | – | inactive | inactive | inactive | – | – |
